Results filed as inconclusive are left out. The source made the active and inactive calls. How the source made its calls: active means hit-call score of the fitted dose curve at least 0.9, where 1 is the maximum; inconclusive means response in the unintended direction; inactive means score below 0.9.
These compounds were tested against human Esterase Plasma (ES), BCHE (gene 590) (UniProt P06276) (assay: NVS_ENZ_hES: NovaScreen (NVS) Enzymatic Assay for human Esterase Plasma (ES) (AID 2283157)).
Method in brief: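 Cell-free enzyme assay using esterase extracted from human plasma; colorimetric absorbance read 0.25 hour after dosing. Single-concentration duplicate screen at 25 uM, then concentration-response up to 50 uM; loss of signal scored against DMSO baseline.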

Chain of human Esterase Plasma (ES), BCHE (gene 590) (P06276 whole entry, looked up): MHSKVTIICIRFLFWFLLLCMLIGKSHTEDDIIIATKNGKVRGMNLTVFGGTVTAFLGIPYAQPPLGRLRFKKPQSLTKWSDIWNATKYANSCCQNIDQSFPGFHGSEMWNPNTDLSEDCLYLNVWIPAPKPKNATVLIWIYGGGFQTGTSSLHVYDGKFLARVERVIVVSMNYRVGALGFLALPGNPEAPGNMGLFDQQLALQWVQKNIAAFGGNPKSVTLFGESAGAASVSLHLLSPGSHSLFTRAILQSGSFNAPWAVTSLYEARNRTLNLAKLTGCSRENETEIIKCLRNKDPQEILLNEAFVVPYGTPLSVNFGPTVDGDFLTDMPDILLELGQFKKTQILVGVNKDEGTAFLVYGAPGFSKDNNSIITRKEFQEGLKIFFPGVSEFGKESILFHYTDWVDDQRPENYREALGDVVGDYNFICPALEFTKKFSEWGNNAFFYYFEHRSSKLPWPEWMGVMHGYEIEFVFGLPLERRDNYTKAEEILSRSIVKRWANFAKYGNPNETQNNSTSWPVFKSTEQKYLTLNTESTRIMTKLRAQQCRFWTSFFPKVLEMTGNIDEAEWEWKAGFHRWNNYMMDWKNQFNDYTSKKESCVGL

| SMILES | AC50 | outcome |
| --- | --- | --- |
| Cc1ccccc1CO[C@@H]1C[C@@]2(C(C)C)CC[C@]1(C)O2 | 9.07 µM (active) | – |
| CCCCCCCCCC[N+](C)(C)CCCCCCCCCC | 25 µM (active) | – |
| CCCN(CCC)N=O | – | inactive |
| O=C(N[C@H]1CN2CCC1CC2)c1cc2ccoc2cn1 | – | inactive |
| CC1=C2C[C@H]3[C@@H](CC=C4C[C@@H](O)CC[C@@]43C)[C@@H]2CC[C@]12O[C@@H]1C[C@H](C)CN[C@H]1[C@H]2C | 12.5 µM (active) | – |

These compounds were tested against human Ephrin type-A Receptor 1 (EphA1), EPHA1 (gene 2041) (UniProt P21709) (assay: NVS_ENZ_hEphA1: NovaScreen (NVS) Enzymatic Assay for human Ephrin type-A Receptor 1 (EphA1) (AID 2283158);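 further: activity is signal loss versus DMSO meaning EphA1 kinase inhibition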).
Method in brief: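 Here the EphA1 protein is recombinant and the substrate fluorescent, with electrophoretic separation before fluorescence detection at 1 hour. Signal loss against DMSO defines activity; plate controls included; follow-up concentration series reach 50 uM.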

Chain of human Ephrin type-A Receptor 1 (EphA1), EPHA1 (gene 2041) (P21709 whole entry, looked up): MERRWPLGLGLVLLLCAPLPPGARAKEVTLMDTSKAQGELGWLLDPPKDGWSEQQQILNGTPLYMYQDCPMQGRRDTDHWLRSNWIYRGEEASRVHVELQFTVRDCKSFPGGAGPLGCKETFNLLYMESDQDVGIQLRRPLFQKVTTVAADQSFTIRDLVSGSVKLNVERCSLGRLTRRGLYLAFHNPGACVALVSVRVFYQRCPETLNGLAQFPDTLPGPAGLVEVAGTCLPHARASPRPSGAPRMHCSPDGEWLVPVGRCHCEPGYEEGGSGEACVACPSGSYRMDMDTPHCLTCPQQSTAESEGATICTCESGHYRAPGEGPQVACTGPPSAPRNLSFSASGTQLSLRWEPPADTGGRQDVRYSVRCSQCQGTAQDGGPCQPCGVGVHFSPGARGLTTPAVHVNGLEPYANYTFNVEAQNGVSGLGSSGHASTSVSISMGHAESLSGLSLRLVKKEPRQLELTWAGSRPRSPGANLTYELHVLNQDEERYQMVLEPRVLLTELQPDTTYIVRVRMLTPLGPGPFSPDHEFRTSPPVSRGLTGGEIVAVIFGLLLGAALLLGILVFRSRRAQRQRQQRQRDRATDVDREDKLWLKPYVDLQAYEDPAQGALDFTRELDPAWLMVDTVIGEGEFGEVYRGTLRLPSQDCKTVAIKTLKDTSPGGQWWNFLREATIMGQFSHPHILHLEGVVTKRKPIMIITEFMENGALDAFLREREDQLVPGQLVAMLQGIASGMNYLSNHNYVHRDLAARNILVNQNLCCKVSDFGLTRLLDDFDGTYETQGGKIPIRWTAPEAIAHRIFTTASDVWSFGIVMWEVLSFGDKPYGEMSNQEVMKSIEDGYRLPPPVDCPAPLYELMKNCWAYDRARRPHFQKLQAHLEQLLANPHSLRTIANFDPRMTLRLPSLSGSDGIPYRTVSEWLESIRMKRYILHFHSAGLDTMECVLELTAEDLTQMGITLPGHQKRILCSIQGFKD

| SMILES | outcome | AC50 |
| --- | --- | --- |
| O=C(NC(=O)c1c(F)cccc1F)Nc1cc(Cl)c(OC(F)(F)C(F)F)c(Cl)c1 | inactive | – |
| CCCCCCCCCC[N+](C)(C)CCCCCCCCCC | – | 19.7 µM (active) |
| CCCCCCCCCc1ccc(O)cc1 | inactive | – |
| Cc1cccc([N+](=O)[O-])c1 | inactive | – |
| O=C(O)C(F)(F)C(F)(F)C(F)(F)C(F)(F)C(F)(F)C(F)(F)C(F)(F)C(F)(F)F | inactive | – |
| CC1=C2C[C@H]3[C@@H](CC=C4C[C@@H](O)CC[C@@]43C)[C@@H]2CC[C@]12O[C@@H]1C[C@H](C)CN[C@H]1[C@H]2C | inactive | – |

Each compound was assayed against human FYN Proto-Oncogene, Src family Tyrosine Kinase (Fyn), FYN (gene 2534) (UniProt P06241) (assay: NVS_ENZ_hFyn: NovaScreen (NVS) Enzymatic Assay for human FYN Proto-Oncogene, Src family Tyrosine Kinase (Fyn) (AID 2283161)).
Method in brief: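 Recombinant enzyme with fluorescent substrate, product separated by electrophoretic mobility shift; read 1 h after dosing. Duplicate 25 uM single-point screen, actives retested in concentration series; loss of signal vs DMSO.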

Chain of human FYN Proto-Oncogene, Src family Tyrosine Kinase (Fyn), FYN (gene 2534) (P06241 whole entry, looked up): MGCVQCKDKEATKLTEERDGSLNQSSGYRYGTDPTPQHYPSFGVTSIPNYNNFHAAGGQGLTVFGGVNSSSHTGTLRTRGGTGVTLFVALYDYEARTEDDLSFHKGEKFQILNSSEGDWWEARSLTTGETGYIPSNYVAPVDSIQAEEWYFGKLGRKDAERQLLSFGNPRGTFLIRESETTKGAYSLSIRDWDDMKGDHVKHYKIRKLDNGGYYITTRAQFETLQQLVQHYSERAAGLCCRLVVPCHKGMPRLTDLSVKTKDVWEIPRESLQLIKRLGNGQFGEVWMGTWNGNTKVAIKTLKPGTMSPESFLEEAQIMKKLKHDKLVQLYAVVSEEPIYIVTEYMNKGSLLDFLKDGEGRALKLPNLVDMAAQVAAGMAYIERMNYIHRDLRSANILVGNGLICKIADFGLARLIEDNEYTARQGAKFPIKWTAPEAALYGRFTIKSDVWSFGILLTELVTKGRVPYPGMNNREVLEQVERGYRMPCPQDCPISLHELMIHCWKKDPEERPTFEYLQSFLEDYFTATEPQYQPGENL

| SMILES | outcome |
| --- | --- |
| O=C(O)C(F)(F)C(F)(F)C(F)(F)C(F)(F)C(F)(F)C(F)(F)C(F)(F)C(F)(F)F | inactive |
| Oc1ccc(C(c2ccc(O)cc2)(C(F)(F)F)C(F)(F)F)cc1 | inactive |
| CC1=C2C[C@H]3[C@@H](CC=C4C[C@@H](O)CC[C@@]43C)[C@@H]2CC[C@]12O[C@@H]1C[C@H](C)CN[C@H]1[C@H]2C | inactive |

The compounds below were run against Histone deacetylase 3 (Homo sapiens) (UniProt O15379) (assay: NVS_ENZ_hHDAC3: NovaScreen (NVS) Enzymatic Assay for human Histone Deacetylase 3 (HDAC3) (AID 2283163)).
Method in brief: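 Recombinant human HDAC3 with fluorescent substrate, 1 h after dosing; product separated from substrate by electrophoretic mobility shift and read by fluorescence. Primary screen at 25 uM in duplicate; actives (e.g. ≥30% inhibition) retested in concentration-response up to 50 uM.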

Chain of Histone deacetylase 3 (Homo sapiens) (O15379 whole entry, looked up): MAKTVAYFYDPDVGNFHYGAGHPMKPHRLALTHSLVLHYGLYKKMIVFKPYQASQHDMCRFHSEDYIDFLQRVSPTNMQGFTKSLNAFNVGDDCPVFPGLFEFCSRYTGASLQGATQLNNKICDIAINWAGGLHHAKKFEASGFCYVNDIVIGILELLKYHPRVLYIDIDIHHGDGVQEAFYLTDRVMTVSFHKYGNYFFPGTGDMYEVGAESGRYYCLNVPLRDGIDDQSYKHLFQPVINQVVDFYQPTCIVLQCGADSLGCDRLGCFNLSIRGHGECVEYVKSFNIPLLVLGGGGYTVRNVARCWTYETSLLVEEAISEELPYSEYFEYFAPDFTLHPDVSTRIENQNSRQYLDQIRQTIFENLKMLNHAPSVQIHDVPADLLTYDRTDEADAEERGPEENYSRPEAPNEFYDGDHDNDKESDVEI

| SMILES | outcome |
| --- | --- |
| Nn1cnnc1 | inactive |
| c1cc2ccc3cccc4ccc(c1)c2c34 | inactive |
| O=C(O)C(F)(F)C(F)(F)C(F)(F)C(F)(F)C(F)(F)F | inactive |
| CC1=C2C[C@H]3[C@@H](CC=C4C[C@@H](O)CC[C@@]43C)[C@@H]2CC[C@]12O[C@@H]1C[C@H](C)CN[C@H]1[C@H]2C | inactive |
| CCOP(=S)(OCC)SCSC(C)(C)C | inactive |

Each compound was assayed against Protein deacetylase HDAC6 (Homo sapiens) (UniProt Q9UBN7) (assay: NVS_ENZ_hHDAC6: NovaScreen (NVS) Enzymatic Assay for human Histone Deacetylase 6 (HDAC6) (AID 2283164)).
Protocol: NVS_ENZ_hHDAC6 is a biochemical, single-readout assay that uses extracted gene-proteins in a cell-free assay. Measurements were taken 1 hour after chemical dosing in a 384-well plate.NVS_ENZ_hHDAC6 is one of one assay component(s) measured or calculated from the NVS_ENZ_hHDAC6 assay. It is designed to make measurements of enzyme activity, a form of enzyme reporter, as detected with fluorescence intensity signals by Fluorescence and electrophoretic mobility shift technology.Data from the assay component NVS_ENZ_hHDAC6 was analyzed into 1 assay endpoint. This assay endpoint, NVS_ENZ_hHDAC6, was analyzed in the positive analysis fitting direction relative to DMSO as the negative control and baseline of activity. Using a type of enzyme reporter, loss-of-signal activity can be used to understand changes in the enzymatic activity as they relate to the gene HDAC6. Furthermore, this assay endpoint can be referred to as a primary readout, because this assay has produced multiple assay endpoints where this one serves a enzymatic activity function. To generalize the intended target to other relatable targets, this assay endpoint is annotated to the hydrolase intended target family, where the subfamily is histone deacetylase.
Binding assays used specific radioligands (tritiated, iodinated) with non-radioactive competitive displacement ligands in agonist or antagonist protocols (as indicated) and various reference compounds and inhibitors to titrate specific binding to receptors and transporters. Most enzyme assays (CYPs, kinases, phosphatases, proteases, HDACs) used recombinant protein and specific substrates (fluorescence mostly, some colorimetric and radioactive) and inhibitors, followed by a biochemical separation of substrate and product. All assays for the biochemical HTS were initially run in duplicate at a single concentration (10 uM for CYP450 assays and 25 uM for all others). Assay-chemical combinations meeting a pre-defined threshold (e.g., 30% inhibition and other criteria defined below) were then run in singleton concentration-response format with maximum concentration of 20 uM for CYPs and 50 uM for all others. Each assay was run with positive and negative controls, and concurrent controls on every plate. The follow-up (secondary) screen tested active chemical-pairs in concentration series, as well as a few additional assays not tested in the primary screen, some selected negative inactives, and several cases re-run in the concentration series for confirmatory purposes.

Chain of Protein deacetylase HDAC6 (Homo sapiens) (Q9UBN7 whole entry, looked up): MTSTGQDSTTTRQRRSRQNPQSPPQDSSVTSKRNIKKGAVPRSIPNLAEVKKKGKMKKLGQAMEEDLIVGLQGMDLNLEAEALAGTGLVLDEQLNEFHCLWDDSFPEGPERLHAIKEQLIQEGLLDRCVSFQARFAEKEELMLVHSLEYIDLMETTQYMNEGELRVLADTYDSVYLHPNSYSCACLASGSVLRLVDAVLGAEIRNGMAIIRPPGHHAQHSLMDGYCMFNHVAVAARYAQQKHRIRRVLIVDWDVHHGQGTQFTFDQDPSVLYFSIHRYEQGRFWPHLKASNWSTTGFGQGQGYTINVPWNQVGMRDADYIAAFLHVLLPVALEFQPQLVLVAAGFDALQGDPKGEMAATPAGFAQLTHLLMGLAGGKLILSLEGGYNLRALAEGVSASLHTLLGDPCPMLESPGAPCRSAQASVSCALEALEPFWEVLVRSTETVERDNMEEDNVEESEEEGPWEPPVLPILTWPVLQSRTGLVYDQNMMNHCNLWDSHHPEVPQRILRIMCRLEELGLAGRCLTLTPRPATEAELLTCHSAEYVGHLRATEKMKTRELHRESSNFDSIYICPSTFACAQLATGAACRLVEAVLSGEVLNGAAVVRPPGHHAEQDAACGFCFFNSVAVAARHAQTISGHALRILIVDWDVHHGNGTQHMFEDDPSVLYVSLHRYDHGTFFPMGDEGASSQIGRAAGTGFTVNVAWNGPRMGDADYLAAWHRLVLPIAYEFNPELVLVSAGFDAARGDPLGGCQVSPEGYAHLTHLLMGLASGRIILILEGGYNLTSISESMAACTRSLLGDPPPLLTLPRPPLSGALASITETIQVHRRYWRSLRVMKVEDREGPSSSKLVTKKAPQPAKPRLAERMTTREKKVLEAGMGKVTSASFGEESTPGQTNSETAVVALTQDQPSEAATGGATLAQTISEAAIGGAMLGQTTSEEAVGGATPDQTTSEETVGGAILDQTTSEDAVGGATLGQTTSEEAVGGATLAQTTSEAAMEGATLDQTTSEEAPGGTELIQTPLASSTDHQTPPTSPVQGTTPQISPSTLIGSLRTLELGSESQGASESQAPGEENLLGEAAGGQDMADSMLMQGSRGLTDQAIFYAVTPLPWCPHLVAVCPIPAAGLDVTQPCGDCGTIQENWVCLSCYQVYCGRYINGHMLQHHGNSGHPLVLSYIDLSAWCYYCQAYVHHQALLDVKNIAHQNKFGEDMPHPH

| SMILES | outcome |
| --- | --- |
| c1cc2ccc3cccc4ccc(c1)c2c34 | inactive |
| CCOCCOC(C)=O | inactive |
| O=S(=O)(O)C(F)(F)C(F)(F)C(F)(F)C(F)(F)C(F)(F)C(F)(F)F | inactive |
| CC1=C2C[C@H]3[C@@H](CC=C4C[C@@H](O)CC[C@@]43C)[C@@H]2CC[C@]12O[C@@H]1C[C@H](C)CN[C@H]1[C@H]2C | inactive |

Source: PubChem BioAssay (EPA / NIEHS)
